Sampled rows, rich in hits. Any-hit rate of the full collection: about 5.7%.
hcDAF12 agonist – H. contortus DAF-12 nuclear receptor activators, primary screen, cell-based, luminescence, HEK293, lit1-tk-luc reporter. HEK293 hcDAF-12 lit1-tk-luc reporter; 0% DMSO, 100% Δ7-dafachronic acid. activation, % at 6.8 µM. actives 1.4% (n = 370,000);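 active = activation above the mean of all tested compounds plus 3 SD, cut at about 5.5% in these data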;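 also: 100% = response to 3 µM Δ7-dafachronic acid high control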
hgDAF12 agonist – H. glycines DAF-12 receptor agonists, primary screen, cell-based, luminescence, HEK293, GAL4 fusion, UAS-luciferase; Nuclear hormone receptor DAF-12 (Heterodera glycines), GAL4 fusion; activation, % at 6.8 µM; actives 1.8% (n = 370,000); HEK293 GAL4-hgDAF12 UAS-luciferase reporter, agonist luminescence; normalized to butyrate control;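 active = activation above a cutoff set at the mean of all screened compounds plus 3 SD, cut at about 10% in these data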;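 also: 0% = DMSO wells and 100% = sodium butyrate wells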
AHR act – AHR activators, primary screen, cell-based, luminescence, luciferase reporter, human; AHR-responsive luciferase reporter cells; activation, % at 5 µM; actives 2.5% (n = 320,000); in the data active = activation above about 47%;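 also: 0% = vehicle wells and 100% = reference agonist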
Target sequence (P35869 whole entry, looked up): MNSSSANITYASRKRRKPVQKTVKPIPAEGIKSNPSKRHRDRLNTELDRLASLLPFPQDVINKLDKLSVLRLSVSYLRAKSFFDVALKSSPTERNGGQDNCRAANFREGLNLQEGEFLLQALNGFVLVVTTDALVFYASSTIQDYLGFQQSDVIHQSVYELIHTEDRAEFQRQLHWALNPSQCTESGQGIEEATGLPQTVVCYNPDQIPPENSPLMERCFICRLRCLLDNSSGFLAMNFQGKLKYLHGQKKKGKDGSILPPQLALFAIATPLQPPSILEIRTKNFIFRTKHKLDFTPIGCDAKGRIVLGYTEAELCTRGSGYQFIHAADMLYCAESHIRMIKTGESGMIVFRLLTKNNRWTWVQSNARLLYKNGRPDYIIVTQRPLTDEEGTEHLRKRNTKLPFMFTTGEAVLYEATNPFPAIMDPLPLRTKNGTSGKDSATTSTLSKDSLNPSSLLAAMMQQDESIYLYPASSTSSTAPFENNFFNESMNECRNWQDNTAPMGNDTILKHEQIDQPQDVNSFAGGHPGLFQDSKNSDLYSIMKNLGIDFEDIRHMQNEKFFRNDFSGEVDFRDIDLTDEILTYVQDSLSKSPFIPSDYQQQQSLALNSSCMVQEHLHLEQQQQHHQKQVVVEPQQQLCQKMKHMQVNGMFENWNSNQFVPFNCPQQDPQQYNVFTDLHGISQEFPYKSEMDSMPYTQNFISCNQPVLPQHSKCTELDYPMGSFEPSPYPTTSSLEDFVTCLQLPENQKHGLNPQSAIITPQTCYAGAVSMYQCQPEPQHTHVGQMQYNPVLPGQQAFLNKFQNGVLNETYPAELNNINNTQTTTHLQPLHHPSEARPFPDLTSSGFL
ssDAF-12 act – S. stercoralis DAF-12 nuclear receptor activators, primary screen, cell-based, luminescence, HEK293, GRIP1 co-expression, lit1-tk-luc. Nuclear hormone receptor DAF-12 (Strongyloides stercoralis). activation, % at 6.8 µM. AID 652126, 2013. actives 1% (n = 370,000). HEK293 ssDAF-12/GRIP1 lit1-tk-luc reporter; % of 3 µM dafachronic acid response;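 active = activation above the mean over all tested compounds plus 3 SD, cut at about 0.9% in these data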;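 also: 0% = DMSO-only wells and 100% = 3 µM delta7-dafachronic acid wells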
DAX1 inh-1 – DAX1 (NR0B1) inhibitors on StAR promoter, primary screen, cell-based, luminescence, SF-1 (NR5A1), full-length DAX-1. actives 1.1% (n = 370,000). inhibition, % at 6.8 µM. HEK293T StAR-luciferase reporter, SF-1/DAX-1 repression relief;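 active = inhibition above the mean over all tested compounds plus 3 SD, cut at about 3.6% in these data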;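 also: 0% = DAX-1 cells with DMSO and 100% = cells lacking DAX-1 with DMSO; higher inhibition means more luminescence from relief of DAX-1 repression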
DAX1 inh-2 – DAX1 (NR0B1) inhibitors, primary screen, cell-based, HEK293, Gal4-DAX1, luciferase luminescence; Nuclear receptor subfamily 0 group B member 1 (Homo sapiens), P51843; actives 0.99% (n = 340,000); HEK293 Gal4-DAX1 luciferase reporter; AID 504766, 2011; inhibition, % at 6.75 µM;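 active = inhibition above the mean over all tested compounds plus 3 SD, cut at about 4.2% in these data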;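 also: 0% = DAX1-transfected cells with DMSO and 100% = empty-vector control cells with DMSO; inhibition shows as a rise in luminescence from relieved DAX1 repression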
AHR act cf – AHR activators, confirmation, cell-based, luminescence, luciferase reporter, human | shares compounds with AHR act | human cells, AHR-responsive luciferase reporter | activation, % at 9 µM | actives 87% (n = 2,300); in the data active = activation above about 49%;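 also: HepG2 hepatoma cells carrying a DRE-driven firefly luciferase reporter; 0% = vehicle wells and 100% = reference agonist wells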
PXR act counter – human PXR activators, counter-screen for AHR activator project, cell-based, luciferase luminescence; shares compounds with AHR act; cell-based PXR reporter; activation, % at 11.6 µM; actives 88% (n = 2,300); in the data active = activation above about 11%;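 also: human hepatoma DPX-2 cells expressing full-length human PXR; 0% = DMSO and 100% = reference agonist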
Starred values were filed as active, the others as inactive.

COc1ccc(/C=N/Nc2nc(N)cc(Cl)n2)cc1OC was read as hcDAF12 agonist 3, hgDAF12 agonist 4, AHR act 89*, ssDAF-12 act 0, DAX1 inh-1 0, DAX1 inh-2 0, AHR act cf 72* and PXR act counter 16*.
`O=C1CCCc2nc3c(cc21)C(O)Oc1c-3ccc2ccccc12` (stereo unspecified) gave hcDAF12 agonist 2, hgDAF12 agonist 12*, AHR act 148*, ssDAF-12 act -1, DAX1 inh-1 2, DAX1 inh-2 1, AHR act cf 13 and PXR act counter 45*.
For Cc1cc(C)nc(Nc2ncc(O)n2-c2ccccc2)n1 the results were hcDAF12 agonist -1, hgDAF12 agonist 2, AHR act 90*, ssDAF-12 act -1, DAX1 inh-1 0, DAX1 inh-2 0 and AHR act cf 61*.
Screening CCOC(=O)c1oc2ccccc2c1N returned hcDAF12 agonist 0, hgDAF12 agonist 6, AHR act 82*, ssDAF-12 act 0, DAX1 inh-1 0, DAX1 inh-2 2 and AHR act cf 122*.
`O=c1c(/C=N/O)coc2ccc3ccccc3c12` gave hcDAF12 agonist 0, hgDAF12 agonist 5, AHR act 84*, ssDAF-12 act -1, DAX1 inh-1 0, DAX1 inh-2 1, AHR act cf 18 and PXR act counter 6.
O=S(=O)(NCc1ccccc1)c1cc(Br)ccc1Br was read as hcDAF12 agonist -2, hgDAF12 agonist 0, ssDAF-12 act -2 and DAX1 inh-1 -1.
Screening CC(O)c1nc2ccccc2n1CC(=O)Nc1ccc(F)cc1Cl (stereo unspecified) returned hcDAF12 agonist -1, hgDAF12 agonist 1, AHR act 1, ssDAF-12 act -1, DAX1 inh-1 0 and DAX1 inh-2 1.
`COc1ccc(Cl)cc1NC(=O)c1cccnc1` gave hcDAF12 agonist -1, hgDAF12 agonist 1, AHR act 88*, ssDAF-12 act -2, DAX1 inh-1 0, DAX1 inh-2 0, AHR act cf 107* and PXR act counter 11*.
Cc1nc(C)c(-c2csc(Nc3ccccn3)n2)s1 was read as hcDAF12 agonist 4, hgDAF12 agonist 6, AHR act 83*, ssDAF-12 act 0, DAX1 inh-1 0, DAX1 inh-2 -1, AHR act cf 23 and PXR act counter 35*.
For COc1ccc(S(=O)(=O)N(C)C)cc1NC(=O)COC(=O)C1CC1 the results were hcDAF12 agonist 0, hgDAF12 agonist 3, AHR act -1, ssDAF-12 act -1, DAX1 inh-1 0 and DAX1 inh-2 0.
`O=C(O)CCCCCNc1ccc2nsnc2c1[N+](=O)[O-]` gave hcDAF12 agonist -2, hgDAF12 agonist 1, AHR act -5, ssDAF-12 act 0, DAX1 inh-1 0 and DAX1 inh-2 0.
`O=C(C[C@H]1C/C=C\CC[C@@H](Cc2ccc(F)cc2)C(=O)O[C@H](c2ccccc2)CNC1=O)N[C@H](CO)Cc1ccccc1` gave hcDAF12 agonist 2, hgDAF12 agonist 1, AHR act 1, ssDAF-12 act -1, DAX1 inh-1 0 and DAX1 inh-2 -1.
For CC(=O)Nc1sc(-c2ccc(Cl)cc2)nc1-c1ccccc1 the results were hcDAF12 agonist -3, hgDAF12 agonist 0, AHR act 92*, ssDAF-12 act 0, DAX1 inh-1 0, DAX1 inh-2 0, AHR act cf -4 and PXR act counter 16*.
COc1cccc(CNS(=O)(=O)c2ccccc2Br)c1 was read as hcDAF12 agonist 1, hgDAF12 agonist 6, ssDAF-12 act -1 and DAX1 inh-1 -1.
For O=C1CN(C(=O)c2ccc(Br)o2)C(c2ccc(F)cc2)c2cc(Cl)ccc2N1 (stereo unspecified) the results were hcDAF12 agonist -1, hgDAF12 agonist -1, AHR act 27, ssDAF-12 act -1, DAX1 inh-1 0 and DAX1 inh-2 1.
`N#Cc1c2ccc([N+](=O)[O-])cc2[n+]([O-])n1-c1ccccc1` gave hcDAF12 agonist 0, hgDAF12 agonist -5, AHR act 200*, ssDAF-12 act 1, DAX1 inh-1 -7, DAX1 inh-2 -2, AHR act cf 253* and PXR act counter 19*.
For Cc1c(Br)cnn1C(C)C(=O)N1CCN(c2ccccc2F)CC1 (stereo unspecified) the results were hcDAF12 agonist 0, hgDAF12 agonist -2, AHR act 1, ssDAF-12 act -1, DAX1 inh-1 -2 and DAX1 inh-2 -1.
O=C(CCCl)Nc1nc2c(s1)CCc1ccccc1-2 was read as hcDAF12 agonist 0, hgDAF12 agonist -7, AHR act 99*, ssDAF-12 act -1, DAX1 inh-1 -1, DAX1 inh-2 -3, AHR act cf 112* and PXR act counter 31*.
COc1ccc(NC(=O)c2cccc3c(Br)cccc23)cc1 was read as hcDAF12 agonist 1, hgDAF12 agonist 2, AHR act 93*, ssDAF-12 act 0, DAX1 inh-1 0, DAX1 inh-2 -2 and AHR act cf 121*.
`CCOC(=O)C1=C(C)NC(C)=C(C(=O)OCC)C1C(=O)OCC(=O)NCc1ccco1` gave hcDAF12 agonist -1, hgDAF12 agonist -2, AHR act 4, ssDAF-12 act -1, DAX1 inh-1 0 and DAX1 inh-2 -3.
`COc1ccccc1NS(=O)(=O)c1cccc(NC(=O)Nc2ccccc2)c1` gave hcDAF12 agonist -4, hgDAF12 agonist -1, AHR act 9, ssDAF-12 act -2, DAX1 inh-1 -1 and DAX1 inh-2 -2.
For CCc1c(C)sc(NC(=O)c2cccs2)c1C#N the results were hcDAF12 agonist 0, hgDAF12 agonist 8, AHR act 90*, ssDAF-12 act 0, DAX1 inh-1 1, DAX1 inh-2 1, AHR act cf 90* and PXR act counter 39*.

Assay outcomes deposited in PubChem by The Scripps Research Institute Molecular Screening Center.
